From PubChem BioAssay AID720697 (Broad Institute, 2013)
Measured potencies and affinities stand elsewhere. Records with an inconclusive call do not appear. Active and inactive are the calls of the source.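 The calls were made as follows: active = signal loss with fitted half-maximal concentration at or below twice the top valid tested dose in every test run; inconclusive = runs disagree, flat 30 to 70% signal loss, or poor fit; inactive = all runs flat, opposite direction, or potency beyond limit.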

Experiment: HEK293T cytotoxicity, dose response, cytotoxicity control for miR-122 modulator project, cell-based, inhibitor set, cherry-pick, set 2 (AID 720697)
Conditions: HEK293T viability, CellTiter-Glo luminescence, 48 h; series mostly up to 26 µM

Row | Compound | outcome
1 | CCN(C[C@H]1N[C@H](CO)[C@H]1c1ccc(C2=CCCC2)cc1)C(=O)c1cccnc1 | inactive
2 | COCC(=O)Nc1ccc2c(c1)C(=O)N(C)[C@H]1CC[C@@H](CC(=O)NCCCN(C)C)O[C@@H]1CO2 | inactive
3 | CNC(=O)C[C@@H]1CC[C@@H]2[C@@H](COc3ccc(NC(=O)Cc4cccs4)cc3C(=O)N2C)O1 | inactive
4 | C[C@@H]1CN([C@@H](C)CO)S(=O)(=O)c2ccc(C#CC3CC3)cc2O[C@@H]1CN(C)C(=O)c1cccc(F)c1 | inactive
5 | CC1(C)CC(=O)c2cnc(NC(=O)c3ccco3)nc2C1 | inactive
6 | C/C=C/c1ccc([C@@H]2[C@@H](CO)N(S(C)(=O)=O)[C@H]2CN(C)C(=O)CC)cc1 | inactive
7 | O=C(COC(=O)c1ccccc1)Nc1cc(Cl)ccc1Oc1ccccc1 | inactive
8 | CN1C(=O)c2cc(NC(=O)c3ccc4c(c3)OCO4)ccc2OC[C@H]2O[C@@H](CC(=O)O)CC[C@@H]21 | inactive
9 | CCCNC(=O)C[C@@H]1CC[C@@H]2[C@@H](COc3ccc(NC(=O)Nc4ccccc4F)cc3C(=O)N2C)O1 | inactive
10 | COc1cccc(C(=O)Nc2ccc3c(c2)C(=O)N(C)[C@@H]2CC[C@@H](CC(=O)NCc4ccc(F)cc4)O[C@@H]2CO3)c1 | inactive
11 | CCNC(=O)C[C@H]1CC[C@H]2[C@@H](COc3ccc(NS(C)(=O)=O)cc3C(=O)N2C)O1 | inactive
12 | CC(=O)N1[C@H](CN(C(=O)c2ccc(F)cc2)C(C)C)[C@@H](c2ccccc2)[C@@H]1CO | inactive
13 | CCCNC(=O)N1[C@H](CO)[C@H](c2ccc(-c3ccccc3)cc2)[C@@H]1CNC(C)=O | inactive
14 | C[C@H](CO)N1C[C@H](C)[C@H](CN(C)C(=O)Nc2cccc3ccccc23)Oc2ncc(C#Cc3ccc(C(F)(F)F)cc3)cc2C1=O | inactive
